# Records with an inconclusive call do not appear. A call without a number means that no potency is given here. Calls of active or inactive are those of the source. Calls follow the shape of the dose curve; as a rule, active = well fitted inhibition curve with a large enough effect; inconclusive = small, poorly fitted or top-dose-only effect; inactive = flat fitted curve, though single readings scatter.
# Biological target: Glutathione peroxidase 1 (Homo sapiens) (UniProt P07203)
# Assay: Primary qHTS Assay for Inhibitors of Recombinant Selenoprotein Glutathione Peroxidase 1 (GPX1) (AID 1845191); also: nearly all actives have a fitted effect of over 65% in size
# Conditions: recombinant GPX1, GR-coupled NADPH fluorescence, 15 min; series mostly up to 48.8 µM
# Outline: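 10 nM GPX1 + cpd, 30 min RT; start w/ 1 mM GSH, 0.5 mM cumene hydroperoxide, 0.5 mM NADPH, 100 nM GR, 0.01% BSA; buffer 50 mM Tris-HCl pH 7.5, 2 mM EDTA, 150 mM NaCl; Fl 340/450, 0 & 15 min.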
# Glutathione peroxidase 1 (Homo sapiens), sequence (P07203 whole entry, looked up): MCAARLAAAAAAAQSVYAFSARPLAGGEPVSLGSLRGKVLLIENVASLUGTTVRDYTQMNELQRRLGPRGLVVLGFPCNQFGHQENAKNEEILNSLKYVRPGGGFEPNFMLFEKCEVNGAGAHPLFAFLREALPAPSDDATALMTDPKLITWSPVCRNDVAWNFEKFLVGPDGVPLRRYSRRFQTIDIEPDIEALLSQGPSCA
SMILES,Potency,"activity, negative = inhibition",outcome
C[C@@H]1CC[C@@]2(OC1)OC1CC3C4CC=C5CC(O)CCC5(C)C4CCC3(C)C1[C@@H]2C (stereo partly drawn),inactive,–,–
OCCNC1CCCc2c1[nH]c1ccc(-c3ccccc3)cc21 (stereo not drawn),inactive,–,–
C[C@H]1[C@@H](OC(=O)CCC(=O)O)O[C@@H]2O[C@@]3(C)CC[C@@H]4[C@H](C)CC[C@@H]1[C@@]24OO3,inactive,–,–
Cc1cc(Nc2ncc3c(n2)N(C)C(=O)N(c2cc(NC(=O)c4cccc(C(F)(F)F)c4)ccc2C)C3)n(C)n1,inactive,–,–
Cc1coc2c1C(=O)C(=O)c1c-2ccc2c(C)cccc12,inactive,–,–
NC(=O)N1CCC(CC(=O)N2CCC([C@H]3c4ncc(Br)cc4CCc4cc(Cl)cc(Br)c43)CC2)CC1,inactive,–,–
COc1cc(C[C@@H](CO)[C@H](CO)Cc2ccc(O)c(OC)c2)ccc1O,inactive,–,–
COc1ccc(C=Cc2cc(OC)c(OC)c(OC)c2)cc1NC(=O)[C@H](N)CO,inactive,–,–
COC1=C(OC)C(=O)C(CC=C(C)CCC=C(C)CCC=C(C)CCC=C(C)CCC=C(C)CCC=C(C)CCC=C(C)CCC=C(C)CCC=C(C)CCC=C(C)C)=C(C)C1=O,–,1.94% [at 4.49 µM] (inactive),–
COc1cc(CCc2cc(NC(=O)c3ccc(N4C[C@@H](C)N[C@@H](C)C4)cc3)n[nH]2)cc(OC)c1,inactive,–,–
O=C(NC1CC1)c1cccc(-c2ccc3c(NC(=O)C4CC4)n[nH]c3c2)c1,inactive,–,–
CC(Oc1ccc(O)cc1)(P(=O)(O)O)P(=O)(O)O,inactive,–,–
C[N+](C)([O-])CCNc1ccc(NCC[N+](C)(C)[O-])c2c1C(=O)c1c(O)ccc(O)c1C2=O,inactive,–,–
CC(C)(C)c1nc2c3cc[nH]c(=O)c3c3cc(F)ccc3c2[nH]1,inactive,–,–
CC(C=CC=C(C)C=CC1=C(C)CCCC1(C)C)=CC=CC=C(C)C=CC=C(C)C=CC1=C(C)CCCC1(C)C,–,–,inactive [at 0.4 µM]
C=CC(=O)N1CCc2ccc(-n3c(=O)ccc4cnc5ccc(-c6cnn(C)c6)cc5c43)cc21,inactive,–,–
COC(=O)[C@H](CCCN=C(N)N)NS(=O)(=O)c1ccc(C)cc1,inactive,–,–

SMILES,Potency,"activity, negative = inhibition",outcome
O=c1ccn([C@@H]2O[C@H](CO)[C@H](O)[C@@H]2F)c(=O)[nH]1,inactive,–,–
CC1(C)O[C@@H]2C[C@H]3[C@@H]4CCC5=CC(=O)C=C[C@]5(C)[C@@H]4[C@@H](O)C[C@]3(C)[C@]2(C(=O)CO)O1,inactive,–,–
CN(CC(=O)N(Cc1ccc(C2CCCCC2)cc1)c1ccc(C(=O)O)c(O)c1)S(=O)(=O)c1c(F)c(F)c(F)c(F)c1F,inactive,–,–
CC(Cc1ccc(O)c(O)c1)(NN)C(=O)O (stereo not drawn),inactive,–,–
NC(=O)c1cccc(-c2cccc(OC(=O)NC3CCCCC3)c2)c1,inactive,–,–
FC(F)(F)c1ccc(Nc2nc3ccc(Oc4ccnc(-c5ncc(C(F)(F)F)[nH]5)c4)cc3[nH]2)cc1,inactive,–,–
C[C@@H]1C(=O)O[C@H]2CC34[C@H]5C[C@@H](C(C)(C)C)C36[C@H](OC(=O)[C@@H]6O)O[C@@]4(C(=O)O5)[C@]21O (stereo partly drawn),inactive,–,–
CCCCC(=O)O[C@]1(C(=O)CO)[C@@H](C)C[C@H]2[C@@H]3CCC4=CC(=O)C=C[C@]4(C)[C@@]3(F)[C@@H](O)C[C@@]21C,inactive,–,–
CCCCCCCCc1ccc(CCC(N)(CO)CO)cc1,inactive,–,–
Oc1ccc([C@@H]2Oc3ccc(O)cc3[C@@H]3CCC[C@@H]32)cc1,inactive,–,–
CN1C(C(=O)Nc2ccccn2)=C(O)c2sc(Cl)cc2S1(=O)=O,inactive,–,–
Nc1nc2c(c(=O)[nH]1)N(C=O)[C@H](CNc1ccc(C(=O)N[C@@H](CCC(=O)O)C(=O)O)cc1)CN2,inactive,–,–
NC[C@H]1O[C@H](O[C@H]2[C@@H](O)[C@@H](O[C@H]3O[C@H](CO)[C@@H](O)[C@H](N)[C@@H]3O)[C@H](N)C[C@@H]2N)[C@H](N)C[C@H]1O,–,–,inactive [at 9.52 µM]
COc1cccc2c1C(=O)c1c(O)c3c(c(O)c1C2=O)C[C@@](O)(C(=O)CO)C[C@@H]3O[C@H]1C[C@H](N)[C@H](OC2CCCCO2)[C@H](C)O1 (stereo partly drawn),inactive,–,–
N#CNC(=NCCCCCCOc1ccc(Cl)cc1)Nc1ccncc1,inactive,–,–
Cc1ccccc1C(=O)Nc1ccc(C(=O)N2CCCC(O)c3cc(Cl)ccc32)c(C)c1 (stereo not drawn),inactive,–,–
